Source: PubChem BioAssay (NCATS)
Results filed as inconclusive are left out. A call without a number means that no potency is given here. Active and inactive are the calls of the source. Calls come from the whole dose curve; as a rule, active = well fitted cell-killing curve with a large enough effect; inconclusive = small, poorly fitted or top-dose-only effect; inactive = flat fitted curve, though single readings scatter.

Assay: Quantitative highthroughput screen to assess conditional lethalithy of P12 Ichikawa cells grown in RPMI1640 with untreated serum (RPMI+s) (AID 1963881); note: nearly all actives have a fitted effect of over 35% in size
Conditions: ATP luminescence, 48 h; Potency: viability; series mostly up to 45.8 µM
Source text: Assay Provider: Jason Cantor Ph.D.
Department of Biochemistry
University of Wisconsin-Madison, Madison, WI, USA
Chemical screening studies have identified drug sensitivities across hundreds of cancer cell lines but most putative therapeutics fail to translate. Discovery and development of drug candidates in models that more accurately reflect nutrient levels in human blood is a major challenge. Here we performed high-throughput screens in conventional versus Human Plasma-Like Medium (HPLM) to identify compounds that were "missed" when screening using the artificial culture condition. Sets of conditional anticancer compounds spanned phases of clinical development and included non-oncology drugs were assessed. […] We also traced conditional phenotypes for several chemotherapeutics to availability of HPLM-specific metabolites and confirmed others for compounds whose reported targets are encoded by nonessential genes. Our findings establish generalizable strategies for exploiting conditional lethality in HPLM to reveal therapeutic candidates and mechanisms of action in cancer cells.
Described herein are the results of each viability screens against three cell lines: NOMO1 (an acute myeloid leukemia cell line); P12-Ichikawa (a T-cell acute lymphoblastic leukemia); and SEM (a B-cell ALL). Each assay was screened using 3 different cell culture media: homemade human plasma-Like medium with 10% dialyzed fetal bovine serum (HPLM+ds); RPMI1640 with 10% untreated FBS and 5mM glucose (RPMI+s); and RPMI1640 with 10% dialyzed fetal bovine serum and 5 mM glucose (RPMI+ds).
PROTOCOL TABLE (as described by Inglese J, Shamu CE and Guy RK. 2007)
SEQUENCE No. (e.g., 1, 2, 3, etc.); […] (e.g., Cells, Incubation, Reagent, etc.); VALUE and DESCRIPTION.
1; Cells; 5 uL; white, solid bottom 1536-well Greiner assay plate.
2; Compounds; 23 nL; Kalypsis pin tool (Wako USA) equipped with a 1536-well pin head to transfer to the assay plates.
3; Incubation; 48 hours; 37C incubation.
4; Reagent; 3 uL; CellTiter Glo (Promega).
5; Incubation; 5 min, room temperature
6; Detection; Luminescence, Viewlux PerkinElmer.
NOTES (numbers refer to Sequence numbers above)
1. Briefly, 5 ul of cell reagent was dispensed using a Multidrop Combi Dispenser. The NOMO1 and SEM cells were plated at 500 cells/well and the P12-Ichikawa line at 1000 cells/well.
2. After seeding the cells, 23 nL of MIPE 4.1 library compounds (in DMSO) were added to each plate using a Kalypsys 1536 Pintool dispenser. Bortezomib at final concentration of […] and DMSO were added to each plate as positive and negative controls respectively. For each screen, MIPE 4.1 compounds were added over an eleven-point concentration range […] in 3-fold dilutions.
3. Each plate was covered with a stainless steel gasketed lid to prevent evaporation and incubated for 48 hour at 37C, 95% relative humidity, and 5% CO2.
4-5. Three microliter CellTilter-GloTM luminescent substrate mix (Promega) reagent was added to the assay plate and incubated at room temperature for 5 min.
6. The luminescence signal was measured using a ViewLux (PerkinElmer) multiplate reader with a 2 second exposure time per plate. Data for each compound were normalized as percent viability such that measurements for DMSO and the empty well controls in each plate were defined as 100% and 0%, respectively.
Potency is the fitted concentration of half-maximal effect.

Row | SMILES | Potency
1 | CCOC(=O)Nc1ccc(NCc2ccc(F)cc2)cc1N | inactive
2 | Cc1nc(-c2ccc(-c3ccc(C(=O)N4CCc5cc6c(cc54)C4(CCN(C)CC4)CO6)cc3)c(C)c2)no1 | inactive
3 | NC1CC1c1ccccc1 (stereo not given) | inactive
4 | C[C@@H]1O[C@@H](O[C@@H]2C=C3CC[C@@H]4[C@@H](CC[C@]5(C)[C@H](c6ccc(=O)oc6)CC[C@@]45O)[C@@]3(C)CC2)[C@H](O)[C@H](O)[C@H]1O | 41.8 nM (active)
5 | O=C(O)C(=O)c1cn(Cc2ccccc2)c2ccc(-c3ccc(OC(F)(F)F)cc3)cc12 | inactive
6 | CNCC(O)c1ccc(O)cc1 (stereo not given) | inactive
7 | CC(=O)O[C@@]12CO[C@H]1C[C@H](O)[C@@]1(C)C(=O)[C@H](O)C3=C(C)[C@@H](O)C[C@@](O)([C@@H](OC(=O)c4ccccc4)[C@@H]21)C3(C)C | 9350 nM (active)
8 | Clc1ccccc1C(c1ccccc1)(c1ccccc1)n1cccn1 | inactive
9 | CC(C)(C)c1cc(C=C(C#N)C#N)cc(Br)c1O | inactive
10 | CN(C)CCc1ccc(O)cc1 | inactive
11 | O=C(O)CNC(=O)c1c(O)c2ccccc2n(Cc2ccccc2)c1=O | inactive
12 | CC(C)(O)C=CC(=O)[C@](C)(O)[C@H]1[C@H](O)C[C@]2(C)[C@@H]3CC=C4[C@@H](C=C(O)C(=O)C4(C)C)[C@]3(C)C(=O)C[C@@]12C | 148 nM (active)
13 | CC(N[C@H]1C[C@H]1c1ccccc1)c1ccc2c(c1)OCCO2 (stereo not given in full) | inactive
14 | C[C@]12COC(=O)C[C@@H]1CC[C@@H]1[C@H]2CC[C@@]2(C)[C@H]1CC[C@]2(C)O | inactive
15 | CN(C)CCN(C)CCc1ccc(Cl)c(Cl)c1 | inactive
16 | CC1=C2C[C@@H]3[C@@H](CC=C4C[C@@H](O)CC[C@@]43C)[C@@H]2CC[C@]12O[C@H]1C[C@H](C)CN[C@H]1[C@H]2C | inactive
17 | C[C@H]([C@H](O)CCC(C)(C)O)[C@H]1CC[C@@]2(O)C3=CC(=O)[C@@H]4C[C@@H](O)[C@@H](O)C[C@]4(C)[C@@H]3CC[C@]12C | inactive
18 | CC[C@@]1(O)C(=O)OCc2c1cc1n(c2=O)Cc2cc3ccccc3nc2-1 | 23.5 nM (active)
19 | CCOP(=O)(OCC)C(C)NC(=O)N(CCCl)N=O (stereo not given) | inactive
20 | CN1C(=O)COc2c(C(=O)NC3CN4CCC3CC4)cc(Cl)cc21 (stereo not given) | inactive

Row | SMILES | Potency
21 | CC(C)(C)[C@]1(O)C[C@@H]2OC(=O)C[C@@]23C(=O)O[C@@H]2OC(=O)[C@H](O)C213 (stereo not given in full) | inactive
22 | CN(C)[C@@H]1C(=O)C(C(N)=O)=C(O)[C@@]2(O)C(=O)C3=C(O)c4c(O)cccc4[C@@](C)(O)[C@H]3[C@H](O)[C@@H]12 | inactive
23 | COc1ccc(C(=O)c2c(C)n(CCN3CCOCC3)c3ccccc23)cc1 | inactive
24 | COc1cc2cc(c1Cl)N(C)C(=O)C[C@H](OC(=O)C(C)C)[C@]1(C)O[C@H]1[C@H](C)[C@@H]1C[C@@](O)(NC(=O)O1)[C@H](OC)C=CC=C(C)C2 | inactive
25 | CC(=Cc1csc(C)n1)[C@@H]1C[C@H]2O[C@@H]2CCC[C@H](C)[C@@H](O)[C@@H](C)C(=O)C(C)(C)[C@@H](O)CC(=O)O1 | inactive
26 | CSCC[C@@H](NC(=O)[C@@H](Cc1ccccc1)NC(=O)CNC(=O)CNC(=O)[C@@H](N)Cc1ccc(O)cc1)C(=O)O | inactive
27 | CC(C)[C@]12O[C@@H]1[C@@H]1O[C@]13[C@]1(O[C@H]1C[C@@H]1C4=C(CC[C@@]13C)C(=O)OC4)[C@H]2O | 1.5 nM (active)
28 | C[C@]12CCC(=O)C=C1CC[C@@H]1[C@H]3CC[C@](C)(O)[C@@]3(C)CC[C@@H]12 | inactive
29 | C[C@](O)(COc1ccc(C#N)cc1)C(=O)Nc1ccc(C#N)c(C(F)(F)F)c1 | inactive
30 | CC(=Cc1csc(C)n1)[C@@H]1C[C@H]2O[C@]2(C)CCC[C@H](C)[C@@H](O)[C@@H](C)C(=O)C(C)(C)[C@@H](O)CC(=O)O1 | inactive
31 | CC(C)C[C@H](CN)CC(=O)O | inactive
32 | Cc1ncc(OC[C@@]2(c3cccc(F)c3)C[C@H]2C(=O)Nc2ccc(F)cn2)c(C)n1 | inactive
33 | C[C@]12CC[C@H](O)CC1=CC[C@H]1[C@H]3CCC(=O)[C@@]3(C)CC[C@@H]12 | inactive
34 | CC(=O)Nc1ccc(OC[C@](C)(O)C(=O)Nc2ccc([N+](=O)[O-])c(C(F)(F)F)c2)cc1 | inactive
35 | CC(C)(O)C(=O)Nc1ccc([N+](=O)[O-])c(C(F)(F)F)c1 | 8330 nM (active)
36 | C=C[C@@H]1CN2CCC1C[C@@H]2[C@@H](O)c1ccnc2ccccc12 (stereo not given in full) | inactive
37 | C[C@]12CCC(=O)C(O)=C1CC[C@@H]1[C@H]3CCC(=O)[C@@]3(C)CC[C@@H]12 | inactive
38 | COc1cc(OC)c(OC)cc1C=O | inactive
39 | COC1=C[C@@H]2[C@@H]3Cc4ccc(OC)c(O)c4[C@]2(CCN3C)CC1=O | inactive
40 | CCCC[N+]1(C)[C@H]2CC(OC(=O)[C@H](CO)c3ccccc3)C[C@H]1[C@H]1O[C@H]12 (stereo not given in full) | inactive
